# Unmarked numbers belong to inactive results.
# Tested on: Vero E6 infected with SARS-CoV-2
# Experiment: inhibition of SARS-CoV-2 cytopathic effect; higher = more antiviral protection, active = above 15
# Details: 100 nM; 48 h
row,SMILES,inhibition of SARS-CoV-2 cytopathic effect [%]
1,COc1cc(C(=S)N2CCOCC2)ccc1O [vanitiolide],-0.6
2,Cc1cc(-c2nc(-c3ccc(OC(F)(F)F)cc3)no2)nn1Cc1ccnc(N2CCN(C3CC3)CC2)c1,-12.6
3,FC(F)(F)C(F)(F)C(F)(F)C(F)(F)C(F)(F)C(F)(F)C(F)(F)C(F)(F)Br [perflubron],1.51
4,C1CCC(C(CC2CCCCN2)C2CCCCC2)CC1 (configuration not stated) [perhexiline],2.39
5,COc1ccc(-c2cc(C(F)F)nn2-c2ccc(S(N)(=O)=O)cc2)cc1F [deracoxib],3.5
6,CN(C)CC[C@@]1(c2ccc(Cl)cc2)Cc2ccccc2C(=O)O1 (racemic),-1.71
7,O=C1NC(O)CCN1[C@@H]1O[C@H](CO)[C@@H](O)[C@H]1O (some centres not stated) [tetrahydrouridine],0.47
8,O=C1C[C@@H]2OCC=C3CN4CC[C@]56c7ccccc7N1[C@H]5[C@H]2[C@H]3C[C@H]46 [strychnine],5.93
9,CCCCCS(=O)(=O)CCCCCCCCCCn1c(-c2ccc(O)cc2)c(C)c2cc(O)ccc21,-0.42
10,CCCCCCCCCCCC(=O)O [lauric-acid],0.72
11,C[C@H]1O[C@@H](Oc2c(-c3cc(O)c(O)c(O)c3)oc3cc(O)cc(O)c3c2=O)[C@@H](O)[C@@H](O)[C@@H]1O [myricitrin],0.85
12,CC1=CC(=C(c2ccc(N)cc2)c2ccc(N)cc2)C=CC1=N [basic-fuchsin],1.45
